The text below walks through data of PubChem BioAssay AID449 (The Scripps Research Institute Molecular Screening Center, 2006).

The campaign covered roughly 56,000 compounds. About 320 (0.57%) were called active.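 Rule for the calls: active = activation above a cutoff set at the mean activation of all tested compounds plus 3 SD (cut at about 54% in these data); inactive = the rest, inconclusive results apart.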 For the sample, actives were picked, then their nearest neighbours and some compounds at random.

The experiment addresses Sphingosine 1-phosphate receptor 1 (Homo sapiens) (UniProt P21453). Kind of experiment: activation or potentiation of human S1P1 signaling – cell-based, primary and confirmation screens, CRE-bla reporter, primary screen (AID 449).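 Note: forskolin at 4 µM as EC80 and the EC20 agonist is SEW2871; 100% = SEW2871 at its EC100 plus forskolin at EC80.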 The following applies: S1P1 CRE-bla cells, forskolin, beta-lactamase FRET, potentiator mode, at 9.5 µM, stronger effect = higher value, 100% = saturating reference agonist, 0% = basal, S1P1 agonist co-added at EC20, 2 nM.

Setting [1] is: measured here: confirmation screen, triplicate average.

Sequence of Sphingosine 1-phosphate receptor 1 (Homo sapiens) (P21453 whole entry, looked up): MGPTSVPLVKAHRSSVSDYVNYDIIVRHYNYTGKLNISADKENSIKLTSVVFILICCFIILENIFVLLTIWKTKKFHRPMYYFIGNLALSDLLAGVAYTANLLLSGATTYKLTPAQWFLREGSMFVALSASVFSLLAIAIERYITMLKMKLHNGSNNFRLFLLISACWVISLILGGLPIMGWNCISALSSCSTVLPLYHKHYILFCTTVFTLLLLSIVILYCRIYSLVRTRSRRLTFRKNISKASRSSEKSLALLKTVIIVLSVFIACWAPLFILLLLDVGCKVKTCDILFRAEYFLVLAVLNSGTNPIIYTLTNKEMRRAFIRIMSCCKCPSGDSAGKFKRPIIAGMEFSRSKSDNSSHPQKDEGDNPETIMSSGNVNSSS

Consider `Cn1c(=O)[nH]c(=O)c2c1nc(CN1CCN(c3ccccc3F)CC1)n2CCc1ccccc1`, for which the activation is -6.4% (inactive).

As to `CC(C)(C)Nc1c(N)c(=O)oc2ccccc12`, the activation is 9.1% (inactive).

As to `O=C(CCCOc1ccccc1)Nc1cccc(C(=O)O)c1`, the activation was 2.3% (inactive).

With `Cc1noc(C)c1C(=O)OCC(=O)/C=C1\N(C)c2ccccc2C1(C)C`, the activation is -18.5% (inactive).

For `C#CCN1CC(C)/C(=N/O)CC1C` (stereo unspecified), the activation was -13.4% (inactive).

Turning to `CCOC(=O)c1sc(/N=C/Nc2nc(C)c(C(=O)OCC)s2)nc1C`, the activation was 11.8% (inactive).

As for `Cc1cccc(CC(=O)Nc2c3c(nn2-c2cccc(Cl)c2)CS(=O)C3)c1` (stereo unspecified), the activation is 26.1% (inactive).

With `CCCc1nc(SCC(=O)Nc2ccccc2OC)c2c(=O)n(C)c(=O)n(C)c2n1`, the activation was -6% (inactive).

As to `O=C(c1cccs1)N1CCCC(c2nc(-c3ccc(F)cc3)no2)C1` (stereo unspecified), the activation is 22.8% (inactive).

Consider `COc1ccc(OC)c(CNC(=O)CCc2nc(-c3cccs3)no2)c1`, for which the activation is 9.5% (inactive).

Consider `CC(C)CCNC(=O)CCNS(=O)(=O)c1ccc(Cl)cc1`, for which the activation was 12.2% (inactive).

On to `O=C(NCc1ccc(Cl)c(Cl)c1)c1cccnc1`, for which the activation was 10.2% (inactive).

On to `CC(NC(=O)c1ccc(Cl)cc1)C(=O)N1CCCCC1` (stereo unspecified), for which the activation was -2% (inactive).

As for `CCSC(C)CC1C/C(=N/O)c2c(C)noc2C1` (stereo unspecified), the activation is -5.8% (inactive).

Take `COc1cccc(N(CC(=O)Nc2cccc(F)c2)S(C)(=O)=O)c1`: the activation is 13.1% (inactive).

In the case of `O=C(OCCO)c1cc(Cl)c(C(=O)OCCO)cc1Cl`, the activation is -15.8% (inactive).

Consider `CCCCn1c(CCCNC(=O)CC)nc2ccccc21`, for which the activation is -7% (inactive).

Turning to `C=CCSc1nnc(Cn2c(=O)sc3ccccc32)n1C`, the activation is -13.4% (inactive).

With `COc1ccc(-n2nnc3c(=O)n(CC(=O)N4CCC(Cc5ccccc5)CC4)cnc32)cc1`, the activation is 18.2% (inactive).

As to `CCC(C(=O)Nc1ncccn1)(C(F)(F)F)C(F)(F)F`, the activation is -4.8% (inactive).

On to `Cc1nnc(SCC(N)=O)n1CC1CCCO1` (stereo unspecified), for which the activation was -8.7% (inactive).

Consider `CCOC(=O)CSC1=C(C#N)C(c2sccc2C)CC(=O)N1` (stereo unspecified), for which the activation is -11.6% (inactive).

In the case of `O=c1oc2c(CN3CCCCC3)c(O)ccc2c2c1CCCCC2`, the activation is -2.6% (inactive).

As to `COc1ccc(OC)c(C(=O)CSc2nnc(-c3cccs3)o2)c1`, the activation was -31.3% (inactive).

Turning to `CN1CCN(c2cc(=O)n(-c3ccc(Cl)cc3)c(=O)[nH]2)CC1`, the activation is -1.5% (inactive).

Turning to `COc1cccc(C2/C(=C(/O)c3ccc(F)cc3)C(=O)C(=O)N2CCN(C)C)c1` (stereo unspecified), the activation is -5.8% (inactive).

As for `CCOc1cc(/C=N/n2cnnc2)c(Br)cc1O`, the activation is -9.1% (inactive).

As for `CN1CCN(c2ccc(NC(=O)COc3ccc(Cl)cc3Cl)cc2)CC1`, the activation was -9.3% (inactive).

In the case of `CC(C)OCCCNc1ncnc2c1[nH]c1ccc(F)cc12`, the activation is 91.1% (active). Further, the activation under setting [1] amounted to 110%.

For `CCOc1ccc2[nH]c(=O)c(CN(CCCO)C(C)=O)cc2c1`, the activation was 2.1% (inactive).

In the case of `Fc1ccc2[nH]c3c(N4CCN(Cc5ccc6c(c5)OCO6)CC4)ncnc3c2c1`, the activation is 106% (active). The activation under setting [1] amounted to 116%.

Turning to `CCC(CC)c1nnc(NS(=O)(=O)Cc2ccccc2)s1`, the activation was -23.9% (inactive).

On to `CCNC(=O)N1CCNC(=O)C1CC(=O)Nc1ccc(C(=O)OCC)cc1` (stereo unspecified), for which the activation was -11.5% (inactive).

In the case of `O=C(O)c1cccc2c1C(=O)N(C1CCCCC1)C2`, the activation is -25.1% (inactive).

With `COc1cc(=O)[nH]c(=O)n1C(=O)Cc1ccccc1`, the activation was -7.8% (inactive).

For `CCN(Cc1cc2cc(C)ccc2[nH]c1=O)S(=O)(=O)c1ccccc1`, the activation was 26.9% (inactive).

On to `Cc1ccc(-c2nc(CS(=O)CC(=O)N3CCN(c4ncccn4)CC3)c(C)o2)cc1` (stereo unspecified), for which the activation was -2.4% (inactive).

`CC12COC3(C(=O)Nc4ccc(Cl)cn4)CC1CCC32C` (stereo unspecified): the activation is -10.8% (inactive).

As for `Cc1nc2ccc(S(=O)(=O)NC(C(=O)N3CCCCCC3)C(C)C)cc2s1` (stereo unspecified), the activation is -9.8% (inactive).

As for `O=C(c1cccs1)N1CCN(Cc2ccc3c(c2)OCO3)CC1`, the activation was 1.7% (inactive).

Consider `O=C(Cn1cnc2c(cnn2-c2ccc(F)cc2)c1=O)NCCc1ccccc1`, for which the activation was -3.5% (inactive).

On to `COc1cc(-c2noc(C3CCCN(S(=O)(=O)c4cccc(Cl)c4)C3)n2)cc(OC)c1OC` (stereo unspecified), for which the activation was 91.7% (active). The activation under setting [1] amounted to 85.9%.

Regarding `O=C(CN1CCOc2ccccc21)N1CCC(Cc2ccccc2)CC1`, the activation was 6% (inactive).

`CC(C)Cc1cc(C(=O)NCCc2ccccc2)no1`: the activation is 20.9% (inactive).

`CC(=O)Nc1ccc(S(=O)(=O)N2CCN(C3CCCCCCC3)CC2)cc1`: the activation was -11.9% (inactive).

As for `Cn1c2c(c(=O)n(C)c1=O)CN(Cc1ccco1)CN2`, the activation was -5.4% (inactive).

Take `CCOc1ncccc1C(=O)OCc1cn2cc(Cl)ccc2n1`: the activation is -55.2% (inactive).

As to `O=S(=O)(Nc1ccc2nc(-c3ccco3)[nH]c2c1)c1ccccc1`, the activation is 5.9% (inactive).

As for `O=P(c1cccs1)(c1cccs1)c1cccs1`, the activation is -23.6% (inactive).

In the case of `O=P(O)(CN1CCCCC1)CN1CCCCC1`, the activation is -3% (inactive).

Regarding `COCCn1nnnc1C(c1ccccc1Cl)N1CCN(c2ccccc2OC)CC1` (stereo unspecified), the activation was -15.5% (inactive).

With `Cc1c(C(=O)NCC2CCCO2)sc2nc(-c3ccccc3)cn12` (stereo unspecified), the activation was -17.8% (inactive).

As for `Cc1cccc(-c2noc(-c3ccc(F)cc3)n2)c1`, the activation was 1% (inactive).

As for `N#Cc1c2c(c(-c3ccccc3)[nH]c1=O)CCCC2`, the activation is -28.7% (inactive).

As to `Cn1cc(S(=O)(=O)N2CCC(Cc3ccccc3)CC2)c(=O)n(C)c1=O`, the activation was -8.3% (inactive).

For the molecule `COc1ccc(CSc2nc(N3CCOCC3)c3c(c2C#N)CC(C)(C)OC3)cc1`, the activation was -11.9% (inactive).

Take `NC(=O)c1ccsc1NC(=O)c1ccco1`: the activation is 1% (inactive).

In the case of `CCOC(=O)C1CCCN(C(=O)Cn2ncc3c(=O)oc4ccc(C)cc4c32)C1` (stereo unspecified), the activation was -8.1% (inactive).

With `O=C(Nc1ccccc1C(F)(F)F)c1cc(-c2ccc(O)cc2)on1`, the activation was 89% (active). Besides, under setting [1], the activation was 96.3%.

In the case of `Cc1ccc(C(c2sc3nc(C)nn3c2O)N2CCN(c3ccccc3)CC2)cc1` (stereo unspecified), the activation is -6.2% (inactive).

Take `CN1C(=O)CC(N2CCN(c3ccccn3)CC2)C1=O` (stereo unspecified): the activation was -14.2% (inactive).

Take `CC1CCCN(Cc2nc3c(c(=O)n(C)c(=O)n3C)n2Cc2cccc3ccccc23)C1` (stereo unspecified): the activation was 10.7% (inactive).
